# Screening data from PubChem.
# Compounds with a hit are over-represented: about 1.7% of the library has one in this group of screens.
# GLP-1R inv ag – acts as inverse agonist at human GLP-1 receptor; HEK293 GLP-1R CRE-luciferase, luminescence, 24 h; GLP-1R form is constitutively active; Potency, µM (titrated, usually from 38.3 µM), actives largely listed as inhibitors; 410,000 tested, 1.6% active; AID 624417; further: nearly all actives have a fitted effect of over 55% in size
# Target sequence (P43220 whole entry, looked up): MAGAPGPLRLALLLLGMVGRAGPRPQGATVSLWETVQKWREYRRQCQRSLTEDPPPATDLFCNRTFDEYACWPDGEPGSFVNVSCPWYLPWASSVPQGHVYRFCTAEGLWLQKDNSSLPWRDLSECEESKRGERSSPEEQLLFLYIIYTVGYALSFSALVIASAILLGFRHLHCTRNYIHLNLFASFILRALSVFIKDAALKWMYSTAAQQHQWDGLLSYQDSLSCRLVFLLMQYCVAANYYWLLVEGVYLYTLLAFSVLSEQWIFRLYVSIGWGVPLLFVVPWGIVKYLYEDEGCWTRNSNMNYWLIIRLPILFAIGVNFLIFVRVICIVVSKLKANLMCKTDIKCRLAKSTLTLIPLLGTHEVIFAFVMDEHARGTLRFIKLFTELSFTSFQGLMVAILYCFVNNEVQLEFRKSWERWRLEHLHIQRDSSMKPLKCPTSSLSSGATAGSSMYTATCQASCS
#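 qHTS in 1536-well format: reporter HEK293 cells expressing constitutive GLP-1R activity in DMEM + 10% Nu serum, 24 hr with compounds at 37 deg C, luminescence read after 12 min with detection reagent.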
# GLP1R ag – agonists of human GLP-1 receptor; P43220; HEK293 GLP-1R CRE-luciferase, luminescence, 4-6 h; cells express a hypersensitive GLP-1R form; Potency, µM (highest dose often 45.6 µM), usual class: activators; 380,000 tested, 0.007% active
# PTHR1 agonist – agonists of human PTHR1 parathyroid hormone receptor | Q03431 | HEK293 GP2 PTHR1 cells, GloSensor cAMP luminescence, 1 h | Potency, µM (doses to about 115 µM), hits mostly activators | 410,000 tested, 0.075% active | AID 743266; further: nearly all actives have a fitted effect of over 55% in size
#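 HEK-293-derived GP2 cells expressing PTHR1 and a GloSensor cAMP reporter, 3,000/well, plated overnight, given luciferin plus IBMX (each 0.5 mM as added) for 1 h at 37 °C, then compound for 1 h at 37 °C. Luminescence was read after 15 min at room temperature.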
# GLP1R cytotox – cytotoxicity in counter-screen for GLP-1R inverse agonists | HEK293 cAMP-luciferase reporter cells, luminescence, 24 h | Potency, µM (top dose mostly 38.3 µM), actives largely listed as inhibitors | 410,000 tested, 0.13% active | AID 624418;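 further: loss of luciferase light is scored as toxicity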
#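 Here, cytotoxicity is scored as loss of luminescence. The MLSMR collection was tested on cells seeded in medium containing 10% Nu serum, with a 24 hr compound exposure preceded by 12 hours of culture.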
# Numbers stand for hits; . = inactive; ? = inconclusive; / = no result given. The call rests on the fitted dose curve; in most records, active means well fitted curve in the direction sought with a large enough effect; inconclusive means small, poorly fitted or top-dose-only effect, or another doubt; inactive means no such curve, though single readings can be large; an effect the other way counts as inactive or inconclusive.
SMILES,GLP-1R inv ag,GLP1R ag,PTHR1 agonist,GLP1R cytotox
COc1cc(N/N=C/c2ccc(N(C)C)cc2)ncn1,?,.,.,.
COc1ccc2c(c1)OC[C@H]1[C@H]2N2C(=O)CN(Cc3ccc(Cl)cc3)C(=O)[C@@]2(C)[C@H]1c1ccccc1,11.2µM,.,.,.
O=C(C1CC1)N1CCc2cc(Br)cc(S(=O)(=O)Nc3ccc(F)c(F)c3)c21,22.4µM,.,.,?
CCc1ncnc2cc(OC)c(OC)cc12,/,.,/,/
CCOC(=O)C1=C(C)NC(C)=C(C(=O)OCC)C1c1cccc([N+](=O)[O-])c1,10µM,.,.,.
Cc1ccc(CNC(=S)NC2CCC(C(C)(C)C)CC2)cc1 (configuration not stated),?,.,.,.
C=CCOc1ccccc1CN1CCC(C(=O)Nc2cccc(-c3ccn[nH]3)c2)CC1,7.9µM,.,.,?
C#CCN(C(=O)c1cc(COc2ccc(C)c(C)c2)on1)C1CCCCC1,10µM,.,.,.
COCCCNC(=O)c1ccccc1Oc1ccccc1,.,.,.,.
CCC(C(=O)N1CCN(c2cccc(Cl)c2)CC1)c1ccccc1 (configuration not stated),5.01µM,.,.,.
COc1ccccc1N1CCN(C(=O)c2ccccc2Oc2ccccc2)CC1,8.9µM,.,.,.
COc1ccccc1CNC(=O)Cc1csc(NC(=O)Nc2ccccc2OC)n1,?,.,.,?
COc1cccc(-c2csc(N3CCN(C(=O)NC45CC6CC(CC(C6)C4)C5)CC3)n2)c1,5.01µM,.,.,.
CC1CN(c2nc(Nc3ccccc3F)nc(N)c2[N+](=O)[O-])CC(C)O1 (configuration not stated),.,?,.,.
CCC(CC)NC(=O)c1ccccc1Oc1ccccc1,?,.,.,.
CCOC(=O)C(CS)NCCN[C@@H](CS)C(=O)OCC (some centres not stated),/,.,/,/
C#CC(=O)N(c1cccc(OC)c1)C(C(=O)NC1CCCC1)c1cccs1 (configuration not stated),3.2µM,.,.,?
COc1ccccc1N1CCN(c2csc3ccc(Cl)cc3c2=O)CC1,.,/,.,.
COc1cc2ccccc2cc1C(=O)NC1CCCC1,?,.,.,.
O=C(COc1ccccc1)Nc1cc(C(F)(F)F)ccc1N1CCCC1,12.6µM,.,.,.
COc1ccc(C(=O)/C=C2/C(=O)Nc3ccccc32)c(OC)c1,?,.,.,10µM
O=C(c1ccccc1)N1CCCC(c2nc3c(nnn3Cc3ccc(F)cc3F)c(=O)[nH]2)C1 (configuration not stated),.,/,.,.
COc1cc2c(cc1NC(=O)C(C)NCc1ccccc1)oc1ccccc12 (configuration not stated),11µM,.,.,.
S=C(NCCc1ccc(Cl)cc1)Nc1ccc(Cl)cc1Cl,10µM,.,.,?
COc1ccc(NC(=O)c2sc3nc(C)c(C(=O)Nc4ccc(C)cc4C)c(-c4ccc(C)o4)c3c2N)cc1,.,/,.,.
SMILES,GLP-1R inv ag,GLP1R ag,PTHR1 agonist,GLP1R cytotox
O=C(c1ccc2nc(N3CCCCC3)sc2c1)N1CCN(Cc2ccc3c(c2)OCO3)CC1,10µM,.,.,.
Cc1cc2c(cc1C)CSC(c1c(O)ccc3ccccc13)SC2,13µM,.,.,?
COc1cccc(NC(=O)c2ccccc2)c1,.,.,.,.
COc1ccc(/C=C/C(=O)C2(O)CCCCC2)cc1,10µM,.,.,?
Cc1nc2scc(C)n2c(=O)c1S(=O)(=O)Nc1cccc(C(F)(F)F)c1,11.2µM,/,.,.
COc1cccc(CNC(=O)C(C)n2ccc3cc(S(=O)(=O)N4CCCCCC4)ccc32)c1 (configuration not stated),12.6µM,.,.,.
CCc1cc2c(SCC(=O)N3CCN(C(=O)c4cccs4)CC3)ncnc2s1,.,.,.,.
CN1CCN(c2ccccc2NC(=O)c2ccc(OCc3ccccc3)cc2)CC1,11.2µM,.,.,?
COC(=O)C1CCN(C(=O)COC(=O)/C=C/c2ccc(O)c(OC)c2)CC1,.,.,.,.
O=C(Nc1cc([N+](=O)[O-])ccc1Cl)C(Sc1ccccc1)c1ccccc1 (configuration not stated),?,.,.,.
CCOC(=O)CSC1=C(C#N)C(c2ccc(Cl)cc2)CC(=O)N1 (configuration not stated),.,.,.,.
Cc1ccc(NC(=O)CN2C(=O)NC3(CCCCCC3)C2=O)cc1Cl,?,.,.,?
Cc1cccc(C)c1N1CCN(C(=O)c2ccc3c(c2)OCO3)CC1,10µM,.,.,.
COc1ccc(NC2CCCN(C(=O)c3cc(C)nc4cc(F)ccc34)C2)cc1 (configuration not stated),.,.,.,.
CC(C)(C)c1ccc(C(=O)NC(=S)N2CCCCCC2)cc1,7.08µM,.,.,?
CC(NC(=O)Nc1ccccc1C(F)(F)F)c1c(-n2cccc2)sc2c1CCCC2 (configuration not stated),?,/,.,.
Cc1ccc2c(c1)nnn2C1CCN(S(=O)(=O)c2ccc(C(=O)O)cc2)CC1,.,.,.,.
CCCC(=O)N(Cc1cc(=O)[nH]c2ccccc12)c1cccc(C)c1,.,.,.,.
Cc1cc(C(=O)OCC(=O)Nc2nc(-c3ccccc3)cs2)c(C)o1,.,.,.,.
CCn1c(NCc2ccc(N(C)C)cc2)nc2ccccc21,.,.,.,.
CCOC(=O)C1(CCCc2ccccc2)CCN(Cc2ccn[nH]2)CC1,4.5µM,.,.,.
Cc1cccc(N2CCN(C(=O)c3ccc(S(=O)(=O)N(C)c4ccccc4)cc3)CC2)c1C,1µM,.,.,.
Cc1ccc(-n2ncc3c(N4CCN(Cc5ccccc5)CC4)ncnc32)cc1C,.,/,.,.
Cc1cc(C)c(NC(=O)c2ccc(CNS(=O)(=O)c3cc(C(F)(F)F)ccc3Cl)cc2)c(C)c1,6.3µM,.,.,?
CCN(Cc1ccc(OC)c(F)c1)C(=O)C1CCCO1 (configuration not stated),.,.,.,.
SMILES,GLP-1R inv ag,GLP1R ag,PTHR1 agonist,GLP1R cytotox
COc1ccc(C2c3c(n(C)c4ccccc34)C(=O)N2CC(=O)Nc2cccc(F)c2)cc1 (configuration not stated),?,/,.,.
Clc1ccc(OCCCN2CCc3ccccc3C2)c(Br)c1,?,.,.,.
CCC(C)(C)NC(=O)c1ccccc1Oc1ccccc1,14.1µM,.,.,.
COc1ccccc1NC(=O)c1oc2ccccc2c1NC(=O)c1ccccc1C(F)(F)F,.,/,.,.
COc1cc(OC)cc(C(=O)Nc2nc(CC(=O)NCc3ccccc3OC)cs2)c1,10µM,.,.,?
CCc1cc(-c2cnnn2CCc2c[nH]c3ccccc23)ccc1-c1cn(CC(C)C)nn1,.,.,.,.
Cc1ccc(OCc2cc(C(=O)N(C)C3CCCc4ccccc43)no2)cc1C (configuration not stated),11µM,.,.,.
COc1cccc(C(=O)c2cn(CC(=O)Nc3ccc4c(c3)OCCO4)c3nc(C)ccc3c2=O)c1,.,/,.,.
